Test [1] in a line: qHTS for Inhibitors of Ubiquitin-specific Protease USP2a Using CHOP2 as the Reporter: K633 Counterscreen (AID 652168). Also: series mostly up to about 57 µM. An outline of the steps:
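Cell-free interference counterscreen without USP2a: compounds pinned into enzyme-free buffer (20 mM Tris pH 8, 2 mM beta-mercaptoethanol, 0.05% Chaps), then DiUb K48-4IQF substrate added (100 nM stock); fluorescence read kinetically, Ex 525/Em 598.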
(In general: Quantitative high-throughput screening tests each substance at several concentrations.)

The target in test [2] is Ubiquitin carboxyl-terminal hydrolase 2 (Homo sapiens) (UniProt O75604). Kind of test: qHTS for Inhibitors of Ubiquitin-specific Protease USP2a Using CHOP2 as the Reporter: K484 Substrate (AID 652173).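 Also: cleavage of internally quenched K48 di-ubiquitin substrate measured as rising fluorescence over time; potency is read from the fitted curve at half-maximal effect; nearly all actives have a fitted effect of over 70% in size.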 An outline of the steps: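 USP2 (dispensed at 5 nM) was pinned with compounds, then DiUb K48 internally quenched fluorescent substrate (dispensed at 100 nM) was added. The buffer was 20 mM Tris pH 8, 2 mM beta-mercaptoethanol and 0.05% CHAPS. Cleavage was read kinetically as rising fluorescence, Ex 525/Em 598.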

The nature of test [3]: qHTS for Inhibitors of Ubiquitin-specific Protease USP2a Using CHOP2 as the Reporter: Cytotox Assay (AID 652170). Also: nearly all actives have a fitted effect of over 70% in size. Also: potency is read from the fitted curve at half-maximal effect. A digest of the protocol:
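HCT116 human colon cancer cells, 600 per well in DMEM with 10% FBS, exposed to compounds for 72 hr at 37 deg C. ATP measured by CellTiter-Glo luminescence, normalized to DMSO cells and no-cell background.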

Test [4] has as its target Tyrosine-protein kinase Yes (Homo sapiens) (UniProt P07947). As to the kind of experiment: qHTS for small molecule inhibitors of Yes1 kinase: Primary Screen (AID 686947). Also: nearly all actives have a fitted effect of over 60% in size. Also: potency is read from the fitted curve at half-maximal effect. A digest of the protocol: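 ADP-Glo luminescence readout; final 4 nM Yes1, 0.1 mM ATP, 0.3 mg/mL poly(E4Y), Tris pH 7.5, MgCl2, DTT, Brij-35. 20 min compound preincubation, 60 min reaction at RT. Normalized to DMSO wells with and without enzyme.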

A short description of test [5]: qHTS for small molecule inhibitors of Yes1 kinase: Counter Assay (AID 686950).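 Also: no kinase present so only ADP-Glo detection of a fixed ADP amount is tested; luminescence from ADP-Glo reporting ADP in a fixed ATP and ADP mixture; series mostly up to about 77 µM.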 An outline of the steps:
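Enzyme-free ADP-Glo interference check: compounds were preincubated 20 min in buffer, then an ATP/ADP mix (0.08 mM ATP, 0.02 mM ADP final) was added for 60 min at room temperature before two-step ADP-Glo luminescence detection.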

The source of these data is PubChem BioAssay (NCATS).

Results filed as inconclusive are left out. Where a call stands in place of a potency, no number is given. Activity calls are given as the source filed them. Calls follow the shape of the dose curve; as a rule, active = well fitted curve in the direction sought with a large enough effect; inconclusive = small, poorly fitted or top-dose-only effect, or another doubt; inactive = no such curve, though single readings can be large; an effect the other way counts as inactive or inconclusive.

Sequence of Tyrosine-protein kinase Yes (Homo sapiens) (P07947 whole entry, looked up): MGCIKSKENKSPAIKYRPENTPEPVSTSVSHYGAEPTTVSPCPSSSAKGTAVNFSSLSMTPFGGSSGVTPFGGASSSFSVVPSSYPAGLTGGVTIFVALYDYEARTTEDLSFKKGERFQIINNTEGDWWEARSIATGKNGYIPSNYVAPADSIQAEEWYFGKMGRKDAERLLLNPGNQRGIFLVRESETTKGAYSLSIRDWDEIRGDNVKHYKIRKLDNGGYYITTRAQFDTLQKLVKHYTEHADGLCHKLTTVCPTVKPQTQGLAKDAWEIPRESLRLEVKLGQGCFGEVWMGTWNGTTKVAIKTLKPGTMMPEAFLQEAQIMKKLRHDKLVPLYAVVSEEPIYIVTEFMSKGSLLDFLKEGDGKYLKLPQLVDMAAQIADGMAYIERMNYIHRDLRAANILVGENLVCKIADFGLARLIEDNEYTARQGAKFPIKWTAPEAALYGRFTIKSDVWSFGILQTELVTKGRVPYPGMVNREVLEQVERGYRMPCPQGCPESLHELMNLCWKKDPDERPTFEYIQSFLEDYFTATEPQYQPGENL
Sequence of Ubiquitin carboxyl-terminal hydrolase 2 (Homo sapiens) (O75604 whole entry, looked up): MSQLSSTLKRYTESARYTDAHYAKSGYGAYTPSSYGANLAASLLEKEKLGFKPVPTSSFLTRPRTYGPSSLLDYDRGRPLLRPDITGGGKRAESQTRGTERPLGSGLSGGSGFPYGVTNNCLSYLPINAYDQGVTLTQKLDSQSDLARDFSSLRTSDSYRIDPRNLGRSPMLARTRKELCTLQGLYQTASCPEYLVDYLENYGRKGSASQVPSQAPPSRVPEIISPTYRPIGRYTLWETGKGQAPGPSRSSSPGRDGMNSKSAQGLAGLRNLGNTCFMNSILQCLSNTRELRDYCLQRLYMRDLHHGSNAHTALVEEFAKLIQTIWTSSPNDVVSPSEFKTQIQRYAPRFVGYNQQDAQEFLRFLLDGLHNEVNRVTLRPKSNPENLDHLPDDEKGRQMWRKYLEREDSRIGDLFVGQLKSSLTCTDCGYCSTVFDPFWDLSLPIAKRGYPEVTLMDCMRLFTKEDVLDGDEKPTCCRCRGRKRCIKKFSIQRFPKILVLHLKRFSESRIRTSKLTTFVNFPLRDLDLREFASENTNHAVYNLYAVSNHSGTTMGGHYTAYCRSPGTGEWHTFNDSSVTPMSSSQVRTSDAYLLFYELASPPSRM

For the compound `O=C(Nc1nc(-c2ccccc2)cs1)c1ccncc1NS(=O)(=O)c1ccc(-c2ccccc2)cc1`, the result in test [1] was inactive. The Potency in test [2] was 1530 nM (active).
On the same counts, the results for `COc1ccc(-c2csc(NC(=O)c3ccncc3NS(=O)(=O)c3ccc(C)cc3)n2)cc1` are “inactive” and 2170 nM (active).
On the same counts, the results for `Cc1ccc(S(=O)(=O)Nc2cnccc2C(=O)Nc2nc(-c3cc4ccccc4o3)cs2)cc1` are “inactive” and 1930 nM (active).
On to `Cc1ccc(-c2cc(C(=O)Nc3ccc(Cl)cc3)c3ccccc3n2)cc1C`, for which, in test [3], the Potency entry was “inactive”.
Consider `Cc1ccc(-c2cc(C(=O)Nc3cccc(S(=O)(=O)Nc4nccs4)c3)c3ccccc3n2)cc1C`, for which the Potency result in test [3] is “inactive”. Further, in test [2], the Potency was 3060 nM (active).
Turning to `Cc1ccc(S(=O)(=O)Nc2ccccc2C(=O)Nc2ncc(-c3ccccc3)o2)cc1`, the Potency in test [3] is 4690 nM (active); in test [2], 2430 nM (active).
On the same counts, the results for `Cc1ccc(-c2cc(C(=O)Nc3ccc(S(=O)(=O)N(C)Cc4nccs4)cc3)c3ccccc3n2)cc1C` are “inactive” and 3850 nM (active).
Consider `Cc1ccc(S(=O)(=O)Nc2cnccc2C(=O)Nc2ccc3ccccc3c2)cc1`, for which, in test [1], the call was inactive. The Potency in test [2] is 6110 nM (active).
Take `Cc1ccc(-c2cc(C(=O)NCc3ccc(S(N)(=O)=O)cc3)c3ccccc3n2)cc1C`: the Potency result in test [3] was “inactive”. Besides, the Potency in test [2] is 9680 nM (active).
As to `COc1cccc(-c2csc(NC(=O)c3ccncc3NS(=O)(=O)c3ccc(C)cc3)n2)c1`, the outcome in test [1] was inactive. Moreover, the Potency in test [2] is 1720 nM (active).
For `CCCCC1CCC(C(=O)Nc2ccc(S(=O)(=O)Nc3nccs3)cc2)CC1` (stereo not drawn), the Potency entry in test [3] was “inactive”. Besides, the Potency in test [2] is 4850 nM (active).
As for `Cc1ccc(-c2cc(C(=O)Nc3cccc(S(N)(=O)=O)c3)c3ccccc3n2)cc1C`, the Potency in test [2] is 5440 nM (active).
With `Cc1ccc(-c2cc(C(=O)Nc3cccnc3)c3ccccc3n2)cc1C`, the Potency entry in test [3] is “inactive”. Further, the Potency in test [2] was 19300 nM (active).
`Cc1ccc(S(=O)(=O)Nc2ccc(C(=O)Nc3nc(-c4ccccc4)cs3)cc2Cl)cc1`: the Potency in test [2] is 2170 nM (active).
For `COC(=O)Nc1nc2ccc(Oc3cccc(NC(=O)Nc4cc(C(F)(F)F)ccc4F)c3)cc2[nH]1`, the Potency in test [4] was 11600 nM (active). The outcome in test [5] was inactive.
On the same counts, the results for `NC(=O)c1cc(-c2ccncc2)cc(-c2ccccc2)c1N` are 519 nM (active) and “inactive”.
On the same counts, the results for `COC(=O)c1cncc(C=Cc2c(C)cc(O)cc2C)c1` are 1300 nM (active) and “inactive”.
On the same counts, the results for `O=C(O)c1ccc(Oc2nccc(-c3c(-c4ccc(F)cc4)ncn3C3CCNCC3)n2)cc1` are “inactive” and “inactive”.
Turning to `CNC(=O)c1cc(-c2ccc(F)cc2)cc(-c2ccc(S(=O)(=O)N3CCCC3)cc2)c1N`, the Potency entry in test [4] was “inactive”. Moreover, the result in test [5] was inactive.
Consider `COc1cc(Nc2ncc(-c3ccccc3)o2)cc(OC)c1`, for which the Potency in test [4] was 1460 nM (active). Besides, in test [5], the compound was classed as inactive.
On the same counts, the results for `CCn1c(-c2nonc2N)nc2c(N3CCCC3)nccc21` are “inactive” and “inactive”.
On the same counts, the results for `COc1cc2ncnc(Nc3ccc4c(cnn4Cc4ccccc4)c3)c2cc1OC` are 32.8 nM (active) and “inactive”.
Regarding `NC(=O)c1cccc(Nc2nccc(Nc3cccc(F)c3)n2)c1`, the Potency in test [4] was 1160 nM (active). Further, in test [5], the compound was called inactive.
For `CS(=O)(=O)CCNCc1ccc(-c2ccc3ncnc(Nc4ccc(OCc5ccccc5)cc4)c3c2)o1`, in test [4], the Potency is 463 nM (active). The compound was called inactive in test [5].
Turning to `Clc1ccc(-c2nn3ncccc3c2-c2ccnc(Nc3ccccc3)n2)cc1`, the Potency in test [4] is 292 nM (active). Further, the result in test [5] was inactive.
Take `NS(=O)(=O)c1ccc(N=Nc2c(O)[nH]c3cccc(CCc4ccncc4)c23)cc1`: the Potency entry in test [4] was “inactive”. Moreover, the outcome in test [5] was inactive.
In the case of `c1ccc(Oc2ccc(Nc3ncc(-c4ccccc4)o3)cc2)cc1`, the Potency entry in test [4] is “inactive”. Also, the outcome in test [5] was inactive.
In the case of `Fc1ccc(-c2cc(-c3cn[nH]c3-c3ccccn3)ccn2)cc1`, the Potency in test [4] is 29200 nM (active). The compound was called inactive in test [5].
For the compound `O=C1N=c2ccc(N=Cc3c(O)[nH]c4ccccc34)cc2=N1`, in test [4], the Potency is 2920 nM (active). The compound was classed as inactive in test [5].
On the same counts, the results for `CCn1cc(-c2ccnc3[nH]ccc23)c(-c2cccc(NC(=O)Nc3ccc(OCc4ccccc4)cc3)c2)n1` are 9230 nM (active) and “inactive”.
On the same counts, the results for `COC(=O)Nc1nc2ccc(Oc3ccc(NC(=O)Nc4cccc(Cl)c4)cc3)cc2[nH]1` are “inactive” and “inactive”.
On the same counts, the results for `COc1ccc(-c2nn3ncccc3c2-c2ccnc(Nc3ccc(F)c(F)c3)n2)cc1` are 328 nM (active) and “inactive”.
As for `CS(=O)(=O)CCNCc1ccc(-c2ccc3ncnc(Nc4ccc(OCc5cccc(C(F)(F)F)c5)cc4)c3c2)o1`, the Potency in test [4] is 6540 nM (active). Further, in test [5], the result was inactive.
On the same counts, the results for `CCNC(=O)OC1CNC(C#Cc2cc3ncnc(Nc4ccc(OCc5cccc(F)c5)c(Cl)c4)c3s2)C1` (stereo not drawn) are 8230 nM (active) and “inactive”.
On the same counts, the results for `Cc1cc(O)cc(C)c1C=Cc1cncc(C(N)=O)c1` are 463 nM (active) and “inactive”.
On the same counts, the results for `COc1ccc(-c2ccncc2)cc1C(N)=O` are “inactive” and “inactive”.
`COc1ccc(-c2coc3ncnc(N)c23)cc1`: the Potency in test [4] is 11600 nM (active). In test [5], the compound was classed as inactive.
On the same counts, the results for `C#Cc1cccc(Nc2ncnc3ccc(OCCCCNCCS(C)(=O)=O)cc23)c1` are 7330 nM (active) and “inactive”.
